Screening results (PubChem BioAssay)
This is a sample that favours compounds with a hit; in the whole collection about 2.5% have one here.
Cruzain inh noDet: blocks cruzain activity in detergent-free assay; Potency, µM, for the others: max response, negative = inhibition, usual class: inhibitors; AID 1476; hit rate 2.3% among 200,000; purified cruzain, Z-FR-AMC fluorescence, no detergent; P25779;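 further: plate controls were enzyme without inhibitor for no effect and buffer without enzyme for full effect; nearly all actives have a fitted effect of over 40% in size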
Target sequence (P25779 123-467 limits assumed): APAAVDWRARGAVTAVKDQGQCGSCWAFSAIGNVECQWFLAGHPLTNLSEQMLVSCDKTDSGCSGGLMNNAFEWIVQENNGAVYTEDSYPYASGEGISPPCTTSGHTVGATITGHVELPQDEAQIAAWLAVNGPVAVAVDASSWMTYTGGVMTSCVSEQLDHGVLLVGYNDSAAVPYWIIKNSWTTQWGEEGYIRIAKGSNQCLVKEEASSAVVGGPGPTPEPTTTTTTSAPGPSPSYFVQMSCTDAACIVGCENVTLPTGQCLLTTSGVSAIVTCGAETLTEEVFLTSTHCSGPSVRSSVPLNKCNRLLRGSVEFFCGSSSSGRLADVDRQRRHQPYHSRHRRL
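Purified cruzain at 1.5 nM, pre-incubated 15 min with compound at room temperature in 100 mM sodium acetate pH 5.5, 5 mM DTT, 0.00005% Triton X-100. Reaction started with 2 uM Z-FR-AMC; AMC fluorescence increase over 60 s gives rate.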
Cruzain Triton: blocks cruzain activity in presence of Triton detergent | P25779 | purified cruzain, Z-FR-AMC fluorescence, 0.01% Triton | Potency, µM, without a hit: max response, negative = inhibition, most hits filed as inhibitors | hit rate 0.43% among 200,000 | AID 1478;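 further: plate controls were neutral wells for no effect and buffer without enzyme for full effect; nearly all actives have a fitted effect of over 40% in size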
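Cysteine protease activity tested under reducing, mildly acidic conditions (100 mM sodium acetate pH 5.5, 5 mM DTT) plus 0.01% Triton X-100. Cruzain 1.5 nM; substrate Z-FR-AMC 2 uM; 15 min compound preincubation at room temperature.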
Papain counter: blocks papain protease activity, flagging nonselective cruzain hits; shares compounds with Cruzain Triton; purified papain, Z-FR-AMC fluorescence cleavage; Potency, µM, inactives show max response, negative = inhibition, hits mostly inhibitors; hit rate 41% among 410; AID 2161;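 further: 0% = no-compound wells and -100% = no-enzyme wells; nearly all actives have a fitted effect of over 35% in size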
Target sequence (P00784 whole entry, looked up): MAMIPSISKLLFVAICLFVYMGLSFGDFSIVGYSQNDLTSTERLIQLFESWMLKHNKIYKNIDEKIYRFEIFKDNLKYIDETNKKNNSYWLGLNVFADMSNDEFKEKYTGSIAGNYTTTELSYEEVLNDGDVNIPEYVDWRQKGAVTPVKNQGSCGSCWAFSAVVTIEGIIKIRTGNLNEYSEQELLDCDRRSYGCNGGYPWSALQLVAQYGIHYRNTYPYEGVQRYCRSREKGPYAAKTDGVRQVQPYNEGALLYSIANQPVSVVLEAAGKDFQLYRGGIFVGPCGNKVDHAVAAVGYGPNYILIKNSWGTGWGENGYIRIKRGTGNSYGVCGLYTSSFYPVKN
Numbers without * were called inactive; ? = inconclusive; · = no result shown. The call rests on the fitted dose curve; in most records, active means well fitted curve in the direction sought with a large enough effect; inconclusive means small, poorly fitted or top-dose-only effect, or another doubt; inactive means no such curve, though single readings can be large; an effect the other way counts as inactive or inconclusive. Potency means the concentration at half of the fitted maximal effect.

SMILES	Cruzain inh noDet	Cruzain Triton	Papain counter
CCn1c2ccc(F)cc2c2nnc(SCCN3CCCCC3)nc21	13µM*	14µM*	25µM*
O=C(NCCO)c1ccc2nc(-c3ccco3)c(-c3ccco3)nc2c1	13µM*	13µM*	32µM*
N#C/C(=C\c1ccc(OCc2ccc(Cl)cc2Cl)cc1)c1nc2ccccc2[nH]1	-11%	2%	·
O=C(NCCc1ccc(Cl)cc1)c1c2c(nc3ccccc13)C(=O)N(C1CCCCC1)C2	-6%	-1%	·
Cc1cccc(C(=O)NCc2nc3ccccc3n2Cc2ccccc2Cl)c1	16%	-15%	·
N#Cc1c(C(F)(F)F)cc(-c2cccs2)nc1SCC(=O)Nc1cccc(C(F)(F)F)c1	9%	0%	·
O=C(Nc1ccc(C(F)(F)F)cc1)c1cc(S(=O)(=O)NC2CCCCCC2)ccc1F	-2%	0%	·
COc1ccc(-c2ccc(-c3nnc(-c4cc(OC)ccc4OC)o3)cc2)cc1	25µM*	?	11µM*
CCOc1ccc(OCC)c(Nc2ccc3cc(S(=O)(=O)N4CCCC4)ccc3n2)c1	-16%	0%	·
Cc1ccc(-n2ncc3c(NCCC4=CCCCC4)ncnc32)cc1C	8%	2%	·
CCc1cccc(C)c1NC(=O)CCCSc1nc2ccccc2s1	-5%	-6%	·
Cc1oc(-c2ccccc2F)nc1CS(=O)(=O)CC(=O)N1CCN(c2ccc(Cl)cc2)CC1	?	-3%	·
O=C(Nc1ccc(C(F)(F)F)cc1)C(Cc1ccccc1)n1cccc1 (centres undefined)	5%	-14%	·
Cc1ccc(NC(=O)c2ccc(-n3nncc3-c3ccccc3)cc2)cc1	·	·	4%
O=C(Nc1cccc(-c2nc3ccccc3[nH]2)c1)c1ccco1	-10%	-7%	·
COc1ccc(NC(=O)COC(=O)c2ccc(OCc3ccc(Cl)cc3Cl)c(OC)c2)c(OC)c1	?	-2%	·
O=C(Nc1ccc(O)c(-c2nc3ccccc3o2)c1)C1(c2ccc([N+](=O)[O-])cc2)CCCC1	4µM*	-3%	13%
Cc1ccc2[nH]c(=O)c(CN(CCO)Cc3nnnn3Cc3ccccc3)cc2c1	·	·	3%
Cc1cc(NC(=O)Cc2cccs2)no1	-28%	-18%	-17%
Cc1ccc(/C=C/C(=O)c2nc3ccccc3[nH]2)cc1	-8%	3%	·
COc1ccc(CCNC(=O)c2cnc3ccc(C)cn3c2=O)cc1	-2%	-1%	·
Cn1nc(-c2cccnc2)nc2c(=O)n(C)c(=O)nc1-2	·	·	3%
CCC1CCCCN1C(=O)CSc1nc2c([nH]c3ccccc32)c(=O)n1-c1ccc(OC)cc1 (centres undefined)	-4%	0%	·
COc1cccc(NS(=O)(=O)c2ccc3[nH]c4c(c3c2)CCCCCC4)c1	-29%	-10%	·
Cc1ccc(CNc2ncnc3c2nnn3C)cc1	-9%	0%	·
SMILES	Cruzain inh noDet	Cruzain Triton	Papain counter
COc1cccc(-c2csc(N3CCN(C(=S)Nc4ccccc4)CC3)n2)c1	?	4%	·
CCCCNC(=O)C(CC)n1c(SCc2cccc(F)c2)nc2ccncc21 (centres undefined)	·	·	-10%
Cn1nc(-c2ccncc2)nc2c(=O)n(C)c(=O)nc1-2	·	·	-7%
COc1ccc(-n2ncc(C(=O)Nc3cccc(C(F)(F)F)c3)c2C2CCN(C(=O)OC(C)(C)C)CC2)cc1	-23%	-3%	·
Cc1nc2c(=O)n(C)c(=O)nc-2n(C)n1	0.5µM*	1µM*	-1%
O=C(Nc1ccc(-n2nncc2-c2ccccc2)cc1)c1ccccc1	·	·	5%
Cc1ccc2[nH]c(=O)c(CN(Cc3cccs3)Cc3nnnn3Cc3ccco3)cc2c1	·	·	-13%
COc1cccc(CN2C(=O)c3ccccc3Sc3ccc(C(=O)NCCc4ccc(Cl)cc4)cc32)c1	20µM*	-3%	8%
Cc1ccc2[nH]c(=O)c(NC(N)=S)nc2c1	1.6µM*	1.8µM*	1%
CCc1ccc(-c2nn(CC(=O)NC3CCCC3)c3c2cnc2ccc(C)cc23)cc1	2%	-1%	·
O=C(COC(=O)Cc1ccsc1)NC1CCCCCC1	7%	5%	·
Cc1ccc(COc2ccc3oc(-c4ccccc4)c(C(=O)O)c3c2)cc1	20µM*	?	32µM*
Cc1cccc(C2=NN(c3ccccc3)[C@@H](C(=O)N3CCOC3=O)[C@@H]2c2ccccc2)c1	?	-2%	·
Cc1noc(/C=C/c2ccccc2F)c1S(=O)(=O)N1CCC(C(=O)N(C)Cc2ccco2)CC1	?	-5%	·
O=C(CNC(=O)C1CCCCC1)OCCOc1ccccc1	·	·	-6%
CC1=C(C(=O)Nc2ccccc2)C(c2cccc(O)c2)n2nc(-c3ccccc3Cl)nc2N1 (centres undefined)	8%	-8%	·
O=C(Cn1c2ccccc2c(=O)c2ccccc21)Nc1cccc(F)c1	-28%	0.79µM*	-4%
O=C(CSc1nc2ccccc2s1)NCCOc1ccccc1	0%	-5%	·
CCN1CCSc2ccc(C(=O)NCc3ccc(F)cc3)cc21	-9%	-1%	·
CC(C)CCNC(=O)Cn1c(SCc2cccc(F)c2)nc2ccncc21	·	·	-14%
Cc1ccc(Sc2c(C)nn(C(=O)COc3ccccc3Br)c2C)cc1	9%	-3%	·
O=C(NCc1ccc2c(c1)OCO2)c1ccc2c(c1)N(Cc1c(F)cccc1Cl)C(=O)c1ccccc1S2	10µM*	-2%	-3%
O=C(O)c1ccc(CNCc2ccccc2Cl)s1	5%	-1%	·
CCOc1cc(/C=N/NC(=O)CSc2nnc(C)s2)ccc1OCc1ccccc1Cl	14%	-2%	·
CCC(C(=O)NC1CCCCC1)n1c(SCc2cccc(F)c2)nc2ccncc21 (centres undefined)	?	13µM*	-14%
SMILES	Cruzain inh noDet	Cruzain Triton	Papain counter
N#Cc1nc(Nc2ccc(F)cc2)nc(NC2CCCC2)n1	·	·	0.45µM*
Cc1cn2c(=O)cc(COC(=O)c3cccc(NC(=O)C(C)Oc4ccccc4)c3)nc2s1 (centres undefined)	0%	0%	·
CN(C)c1ccc(-c2nn3c(-c4cc(-c5ccccc5)n[nH]4)nnc3s2)cc1	·	·	-26%
O=C(CNC(=O)C1CCCCC1)OCC(=O)c1ccc(-c2ccccc2)cc1	·	·	-19%
Cc1ccc(CNC(=O)c2oc3ccc(S(=O)(=O)N4CCC(C)CC4)cc3c2C)cc1	-19%	-5%	·
O=C(Nc1ccc2oc(-c3ccc4ccccc4c3)nc2c1)c1ccc(Cl)c(Cl)c1	-3%	0%	·
Cc1ccc2c(c1)c(=O)c(S(=O)(=O)c1ccc(F)cc1)cn2CC(=O)Nc1ccc2c(c1)OCO2	-29%	-6%	·
COc1cc(NC(=O)COC(=O)CC(C)(C)C)c(C)cc1[N+](=O)[O-]	5%	-1%	·
CCOc1cc(CNC(=O)Cn2c(=O)c3cccn3c3ccc(F)cc32)cc(OCC)c1OCC	2%	-1%	·
COc1ccc(-n2nc(C(=O)N(C)c3cc(Cl)ccc3OC)c3c4ccccc4n(C)c3c2=O)cc1	-26%	-1%	·
O=C(Cn1c(=O)nc(-c2ccccc2)c2ccccc21)NCc1ccc(F)cc1	-6%	0%	·
Cc1ccc2ncc(C(=O)NCc3ccccc3Cl)c(=O)n2c1	2%	-4%	·
COc1ccc(NC(=O)Cn2c(=O)n(CCc3ccccc3)c(=O)c3sc4ccccc4c32)cc1	0%	0%	·
O=C(COC(=O)CCSc1ccccc1Cl)Nc1ccc(F)cc1F	13µM*	14µM*	-2%
CCc1nnc(NC(=O)c2ccc(S(=O)(=O)N3CCCCC3C)cc2)s1 (centres undefined)	-5%	3%	·
N#Cc1nc(Nc2ccccc2)nc(NC2CCCC2)n1	·	·	0.45µM*
CCOC(=O)CNC(=O)C1CCCCC1	·	·	-18%
CCC(C(=O)Nc1ccccc1)n1nc(-c2cc(C)ccc2C)ccc1=O (centres undefined)	3%	-7%	·
CCc1ccc2[nH]c(=O)c(CN(Cc3cccs3)Cc3nnnn3Cc3ccccc3)cc2c1	·	·	-16%
Cc1cc(C)c(C)c(S(=O)(=O)ON2C(=O)c3ccccc3C2=O)c1C	25µM*	20µM*	·
